A word on the AC50: it is the midpoint of the concentration-response curve, whichever way the signal moves.

Molecules are shown by their SMILES. Inconclusive results are not listed. Calls of active or inactive are those of the source. How the source made its calls: active means hit-call score of the fitted dose curve at least 0.9, where 1 is the maximum; inconclusive means response in the unintended direction; inactive means score below 0.9.

The record followed here is PubChem BioAssay (EPA / NIEHS).

A short description of the test: CCTE_Mundy_HCI_iCellGluta_NOG_NeuriteLength: CCTE's Neurite Outgrowth Assay in iCellGluta cells for Neurite Length, Mundy Lab (AID 2284318). The procedure: CCTE_Mundy_HCI_iCellGluta_NOG is a multiplexed, cell-based-readout assay that uses iCell GlutaNeurons from FUJIFILM Cellular Dynamics, Inc. (FCDI), human glutamatergic enriched neurons derived from induced pluripotent stem (iPS) cells, with measurements taken at 50.33 hours after chemical dosing in a microplate: 96-well plate.CCTE_Mundy_HCI_iCellGluta_NOG_NeuriteLength is one of four components of the CCTE_Mundy_HCI_iCellGluta_NOG assay. It measures neurite outgrowth related to neurite length using High Content Imaging of fluorescently labelled markers.Data from the assay component CCTE_Mundy_HCI_iCellGluta_NOG_NeuriteLength was analyzed at the endpoint CCTE_Mundy_HCI_iCellGluta_NOG_NeuriteLength in the positive analysis fitting direction relative to DMSO as the negative control and baseline of activity. Using a type of morphology reporter, loss-of-signal activity can be used to understand developmental effects.
Exposure starts 2 hours post-plating by adding 10 ul of the working solution to 90 ul of media in the wells for a 1/10 dilution. Forty-eight hours after chemical treatment cells are fixed by direct addition of 100 ul of warm (37C) Dulbecco's phosphate buffered saline (DPBS) fixative solution containing 8% paraformaldehyde, 8% sucrose, and 0.1% of 3 mg/ml Hoechst 33342 into each well. Primary antibodies are prepared by dilution in Immunocytochemical Staining Buffer (ISB), 10X Dulbecco's PBS, 0.1% Saponin, 5% Bovine Serum Albumin, 0.5% NaN3 (Sodium Azide) and betaIII-tubulin (rabbit anti-betaIII-tubulin, 1:800) followed by Alexa Fluor-488 secondary (1:500) to label neuronal cell bodies and neurites. A Cellomics ArrayScan VTi HCS Reader is used for automated image acquisition and analysis of neurite outgrowth.
Turning to `CCOP(=O)(OCC)SCSC(C)(C)C`, the AC50 is 9.83 µM (active).

For the compound `Cn1nc(C(F)(F)F)c(CS(=O)(=O)C2=NOC(C)(C)C2)c1OC(F)F`, the AC50 is 50 µM (active).

With `CC1(C)C(C=C(Cl)Cl)C1C(=O)O[C@H](C#N)c1cccc(Oc2ccccc2)c1` (stereo not given in full), the call was inactive.

As for `[CH3][Hg][Cl]`, the AC50 is 0.0763 µM (active).

With `CC1(C)[C@@H](C=C(Cl)Cl)[C@@H]1C(=O)O[C@@H](C#N)c1ccc(F)c(Oc2ccccc2)c1`, the result was inactive.

For the compound `CCOP(=S)(OCC)SCS(=O)C(C)(C)C` (stereo not given), the compound was called inactive.

As to `C#CCN(C)[C@H](C)Cc1ccccc1`, the compound was called inactive.

For `CCOP(=O)(OCC)OC(Cl)C(Cl)(Cl)Cl` (stereo not given), the compound was classed as inactive.

Take `[Cd+2].[Cl-].[Cl-]`: the AC50 is 10.8 µM (active).

As to `COP(=O)(OC)SCN1C(=O)c2ccccc2C1=O`, the AC50 was 50.5 µM (active).

`CCOP(=O)(Oc1cnc(C(C)(C)C)nc1)OC(C)C` (stereo not given): the AC50 was 28.8 µM (active).

With `CCOP(=O)(OCC)SCSCC`, the AC50 was 49.8 µM (active).

As for `CC1(C)[C@H](C=C(Cl)Cl)[C@H]1C(=O)OCc1c(F)c(F)cc(F)c1F`, the AC50 was 18.1 µM (active).

Consider `CC(=O)[O-].[Tl+]`, for which the AC50 is 2.79 µM (active).

`CC1(C)C(C=C(Cl)c2ccc(Cl)cc2)C1C(=O)OC(C#N)c1ccc(F)c(Oc2ccccc2)c1` (stereo not given): the AC50 was 67.3 µM (active).
